Assay outcomes: PubChem, several laboratories
GLD-1 TGE inh – GLD-1-TGE RNA interaction inhibition (C. elegans); purified GLD-1 + fluorescein TGE RNA, fluorescence polarization; Q17339; AID 2280; inhibition, % at 5.96 µM; 0.44% of 320,000 active;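 active = percent inhibition above a per-plate cutoff, the plate mean of test compounds plus 3 SD, cut at about 30% in these data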
MEX-5 binding – C. elegans MEX-5 TCR-2 RNA binding activity | activity score (negative = inhibition of binding), % at 10 µM | AID 1832 | 0.38% of 300,000 active | MEX-5/FITC-TCR2 RNA binding, fluorescence polarization; hits give low values | Q9XUB2;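 active = inhibition past about -25% in most replicates, and total fluorescence under double the plate's negative control median, limit read from the data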
Bcl-xL primary – blocks human Bcl-xL binding to Bim BH3 peptide; 0.7% of 320,000 active; GST-Bcl-xL / FITC-Bim BH3 peptide fluorescence polarization; Q07817; inhibition, % at 10.9 µM;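 active = inhibition above the mean of all tested compounds plus 3 SD, cutoff set per campaign, cut at about 30% in these data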;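 also: inhibitors lower millipolarization by displacing the labeled peptide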
E coli Lon inh – inhibitors of E. coli Lon protease | purified E. coli Lon protease, fluorescence polarization | inhibition, % at 7.94 µM | P0A9M0 | 0.42% of 360,000 active | AID 602123; in the data active = inhibition above about 13%, passing the limit was not always enough
Target sequence (P0A9M0 whole entry, looked up): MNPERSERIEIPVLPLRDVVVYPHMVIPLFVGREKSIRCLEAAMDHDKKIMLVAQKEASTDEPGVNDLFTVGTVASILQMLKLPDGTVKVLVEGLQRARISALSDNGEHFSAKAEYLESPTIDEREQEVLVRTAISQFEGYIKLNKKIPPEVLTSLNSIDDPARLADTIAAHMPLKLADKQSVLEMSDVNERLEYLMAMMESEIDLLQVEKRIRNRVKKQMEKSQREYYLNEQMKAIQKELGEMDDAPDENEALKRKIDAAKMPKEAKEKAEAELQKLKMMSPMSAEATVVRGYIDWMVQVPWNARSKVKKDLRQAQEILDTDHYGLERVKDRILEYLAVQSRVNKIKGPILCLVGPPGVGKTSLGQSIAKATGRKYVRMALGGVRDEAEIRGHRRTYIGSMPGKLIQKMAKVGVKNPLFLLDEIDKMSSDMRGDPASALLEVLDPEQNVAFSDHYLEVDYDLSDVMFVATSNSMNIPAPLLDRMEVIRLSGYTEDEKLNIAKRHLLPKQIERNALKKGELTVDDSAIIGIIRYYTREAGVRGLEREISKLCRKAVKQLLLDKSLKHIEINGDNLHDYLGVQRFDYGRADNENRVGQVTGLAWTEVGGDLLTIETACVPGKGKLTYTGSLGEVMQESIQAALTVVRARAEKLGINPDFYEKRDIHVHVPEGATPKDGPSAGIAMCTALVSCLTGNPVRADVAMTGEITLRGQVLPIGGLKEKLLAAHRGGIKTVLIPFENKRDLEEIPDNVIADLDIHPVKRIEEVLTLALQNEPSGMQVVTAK
EBV gp42 inh – blocks Epstein-Barr virus glycoprotein 42 binding | Q1HVG2 | Fluorescence polarization binding assay, mP read-out | inhibition, % (tested at 21.74 µM) | 0.42% of 220,000 active | AID 1085; in the data active = inhibition above about 50%
E coli Lon conf – confirmation of E. coli Lon protease inhibitors | shares compounds with E coli Lon inh | inhibition, % at 7.94 µM | purified E. coli Lon, fluorescence polarization | 31% of 1,400 active; in the data active = inhibition above about 16%
Of the large screens only hits and unclear results are named; the others gave an inactive call (follow-up assays come after a bar, where shown). Sampled rows, rich in hits. Any-hit rate of the full collection: about 1.3%.

O=C(NCCc1cccnc1)c1cc(COc2ccc(F)cc2Cl)on1	none (no result: EBV gp42 inh)
CCn1c(SCC(=O)Nc2ccc(N3CCOCC3)cc2)nnc1-c1ccco1	E coli Lon inh 27 (no result: EBV gp42 inh) | E coli Lon conf inactive
COc1cc(C(O)P(=O)(OC2CCCCC2)c2ccc(N(C)C)cc2)cc(OC)c1OC (configuration not stated)	none
O=S(=O)(c1ccc(F)cc1)N1CN(Cc2ccco2)c2nc3ccccc3nc21	E coli Lon inh 44.0 | E coli Lon conf inactive
Cc1cc(Br)c2[nH]cc(CCNC(=O)c3ccco3)c2c1	none (no result: EBV gp42 inh)
Oc1ccc(Nc2nc(-c3ccccc3F)nc3ccccc23)cc1	E coli Lon inh 17 (no result: EBV gp42 inh) | E coli Lon conf inactive
Cc1ccc(-c2[nH]c3cc(C(=O)NCCCn4ccnc4)ccc3c(=O)c2O)cc1	E coli Lon inh 125 | E coli Lon conf 92
CCC(=O)N1CCC1(C)C(=O)Nc1ncc(C)s1 (configuration not stated)	none (no result: GLD-1 TGE inh, MEX-5 binding, Bcl-xL primary, EBV gp42 inh)
CCc1nc2ccc(C(=O)Nc3cccc(OC)c3)cn2c1N(CC)CCOC	none (no result: GLD-1 TGE inh, MEX-5 binding, Bcl-xL primary, EBV gp42 inh)
NC(=O)c1cc2c3ccccc3ccn2c1-c1ccccc1	GLD-1 TGE inh 51, Bcl-xL primary 50, E coli Lon inh 25 | E coli Lon conf 18
Cc1ccc(-c2[nH]c3cc(C(N)=O)ccc3c(=O)c2O)cc1	MEX-5 binding -70, E coli Lon inh 76 | E coli Lon conf 46
COc1ccc(OC)c(NC(=O)Cc2nn(C)c(=O)c3ccccc23)c1	E coli Lon inh 16 | E coli Lon conf inactive
CC(C)n1c2ccccc2c2cc([N+](=O)[O-])ccc21	E coli Lon inh 56.0 | E coli Lon conf inactive
COc1cccc2c1C(=O)c1c(O)c3c(c(O)c1C2=O)CC(O)(C(=O)CO)CC3OC1CC(N(C)C)C(O)C(C)O1 (configuration not stated)	E coli Lon inh active (no result: GLD-1 TGE inh, MEX-5 binding, Bcl-xL primary, EBV gp42 inh) | E coli Lon conf active
N#CCCN(C(=S)Nc1ccc(S(=O)(=O)N2CCOCC2)cc1)c1ccccc1F	none (no result: GLD-1 TGE inh, MEX-5 binding, Bcl-xL primary, EBV gp42 inh)
CN(CCc1ccccn1)C(=O)CC1C(=O)NCCN1Cc1ccc(-c2ccccc2)cc1 (configuration not stated)	none
COCCn1c(=N)c(S(=O)(=O)c2ccc(F)cc2)cc2c(=O)n3ccccc3nc21	none (no result: EBV gp42 inh)
CC(C)c1[nH]nc2c1C1(CCN(Cc3ccccc3)CC1)C(C#N)=C(N)O2	GLD-1 TGE inh 57.4, Bcl-xL primary 104.0, E coli Lon inh 29.8 | E coli Lon conf inactive
Cc1ccc(NC(=O)N(Cc2ccc3c(c2)OCO3)Cc2cc3cc4c(cc3[nH]c2=O)OCCO4)cc1	E coli Lon inh 15.4 | E coli Lon conf inactive
COc1ccc(C2=CC(c3ccc(F)cc3)n3nnnc3N2)cc1 (configuration not stated)	E coli Lon inh 37.9 | E coli Lon conf inactive
COc1ccc(NC(=O)C(C)N2C(=O)C3CC=C(Cl)CC3C2=O)cc1 (configuration not stated)	none (no result: GLD-1 TGE inh, Bcl-xL primary, EBV gp42 inh)
COC(=O)Cn1c2nc3ccccc3nc2c2cccc(C)c21	none (no result: GLD-1 TGE inh, Bcl-xL primary, EBV gp42 inh)
CCN(CC)S(=O)(=O)c1cc(NC(=O)[C@@H](NC(N)=O)C(C)C)ccc1C	E coli Lon inh 17 | E coli Lon conf inactive
COc1ccc(C2Nc3ccccc3NC3=C2C(=O)CC(C)(C)C3)cc1O (configuration not stated)	E coli Lon inh 19 (no result: EBV gp42 inh) | E coli Lon conf inactive
Cc1ccc(NCc2ccc(C)s2)cc1	none (no result: E coli Lon inh, EBV gp42 inh)
Cc1ccc(S(=O)(=O)N2CN(Cc3ccco3)c3nc4ccccc4nc32)cc1C	E coli Lon inh 15.4 | E coli Lon conf inactive
Clc1cccc(NCc2cn3cccnc3n2)c1	E coli Lon inh 17 | E coli Lon conf inactive
COc1ccc(S(=O)(=O)N2CCCCCC2)cc1NC(C)C(=O)Nc1ccc(NC(C)=O)cc1 (configuration not stated)	none (no result: GLD-1 TGE inh, MEX-5 binding, Bcl-xL primary, EBV gp42 inh)
COc1ccc(C2/C(=C(/O)c3ccc4c(c3)CC(C)O4)C(=O)C(=O)N2CCN2CCOCC2)cc1OC (configuration not stated)	none (no result: GLD-1 TGE inh, Bcl-xL primary, EBV gp42 inh)
COc1ccccc1C1C=C(c2ccc(Cl)cc2)Nc2nc(N3C(=O)CCC3=O)nn21 (configuration not stated)	none (no result: MEX-5 binding)
CCCCOC(=O)Nc1cc(C)c(Cl)cc1OC	E coli Lon inh 34 | E coli Lon conf inactive
CCCNC(=O)c1ccc2c(=O)c(O)c(-c3ccsc3)[nH]c2c1	MEX-5 binding inconclusive, E coli Lon inh active | E coli Lon conf 182
COc1cc(C(=O)N/N=C/c2sc(N3CCOCC3)nc2-c2ccccc2)cc(OC)c1OC	E coli Lon inh 17 | E coli Lon conf inactive
COc1ccc(Nc2cccc3ccccc23)cc1	E coli Lon inh 83.7 (no result: EBV gp42 inh) | E coli Lon conf inactive
COCCNC(=O)C1(C)CCCN(C(=O)COc2ccccc2)C1 (configuration not stated)	none (no result: GLD-1 TGE inh, MEX-5 binding, Bcl-xL primary, EBV gp42 inh)
CCC(=O)N(Cc1ccc(C)cc1)Cc1cc2cc3c(cc2[nH]c1=O)OCO3	E coli Lon inh 21.4 | E coli Lon conf inactive
COc1cc(OC)c(-c2c3cc(O)c(=O)cc-3oc3cc(O)c(O)cc23)cc1OC	E coli Lon inh 19.9 (no result: MEX-5 binding) | E coli Lon conf inactive
COC1=CC(=NCl)C=CC1=NCl	E coli Lon inh 44.6 (no result: GLD-1 TGE inh, MEX-5 binding, Bcl-xL primary, EBV gp42 inh) | E coli Lon conf 39.3
O=C(NNC(=O)C1CCC1)c1ccc(Br)cc1	none (no result: EBV gp42 inh)
O=S(=O)([N-]c1nc2ccccc2nc1-[n+]1ccc(-c2ccncc2)cc1)c1ccccc1	GLD-1 TGE inh 153.0, Bcl-xL primary 188.0, E coli Lon inh 46.6, EBV gp42 inh 56.0 | E coli Lon conf 131.0
CN(C)CCNC(=O)C(=O)Nc1cc2c3c(c1)CCN3C(=O)CC2	none (no result: EBV gp42 inh)
CCOC(=O)N(C)C[C@H]1OCc2cnnn2CCCC(=O)N([C@@H](C)CO)C[C@H]1C	none (no result: GLD-1 TGE inh, MEX-5 binding, Bcl-xL primary, EBV gp42 inh)
COc1ccc(CCNC(=O)CCCN2C(=O)C(c3ccccc3)Oc3cccnc32)cc1OC (configuration not stated)	none (no result: EBV gp42 inh)
Cc1ccc(N(CC(O)CN2CCOCC2)S(=O)(=O)c2ccc([N+](=O)[O-])cc2)cc1 (configuration not stated)	E coli Lon inh 17 (no result: EBV gp42 inh) | E coli Lon conf inactive
CCOc1ccc(N=C2NC(=O)S/C2=C\c2ccc(Cl)cc2)cc1	none
CC(NC(=O)c1ccccc1Cl)c1nnc(SCC(=O)Nc2ccc(C(=O)O)cc2)n1C (configuration not stated)	E coli Lon inh 29 | E coli Lon conf inactive
Cn1c(N2CCN(C(c3ccccc3)c3ccccc3)CC2)nc2c1c(=O)[nH]c(=O)n2C	E coli Lon inh 24 (no result: EBV gp42 inh) | E coli Lon conf 16
COc1cc(OC)cc(C(=O)NNC(=O)CCc2nc3ccccc3c(=O)[nH]2)c1	none (no result: MEX-5 binding, EBV gp42 inh)
COC(C(=O)N/N=C(\C)c1ccc(C(C)(C)C)cc1)c1ccccc1 (configuration not stated)	none (no result: GLD-1 TGE inh, Bcl-xL primary, EBV gp42 inh)
CC(C)(C)c1cc(C(=O)N/N=C/c2ccc(-c3ccccc3[N+](=O)[O-])o2)n[nH]1	GLD-1 TGE inh 75.4, Bcl-xL primary 47.8, E coli Lon inh 25.1 (no result: EBV gp42 inh) | E coli Lon conf inactive
Cc1c2cc(O)c(=O)cc-2oc2cc(O)c(O)cc12	GLD-1 TGE inh 184.8, MEX-5 binding inconclusive, Bcl-xL primary 107.3, E coli Lon inh 48.1, EBV gp42 inh 129.3 | E coli Lon conf 196.5
Nc1cc2nc[nH]c2cc1N	E coli Lon inh 17.8 (no result: GLD-1 TGE inh, Bcl-xL primary) | E coli Lon conf inactive
